AHR act: activates the human aryl hydrocarbon receptor; P35869; AHR-responsive luciferase reporter cells, luminescence; activation, % at 5 µM; hit rate 2.5% among 320,000; in the data active = activation above about 47%;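 also: 0% = vehicle wells and 100% = reference agonist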
Target sequence (P35869 whole entry, looked up): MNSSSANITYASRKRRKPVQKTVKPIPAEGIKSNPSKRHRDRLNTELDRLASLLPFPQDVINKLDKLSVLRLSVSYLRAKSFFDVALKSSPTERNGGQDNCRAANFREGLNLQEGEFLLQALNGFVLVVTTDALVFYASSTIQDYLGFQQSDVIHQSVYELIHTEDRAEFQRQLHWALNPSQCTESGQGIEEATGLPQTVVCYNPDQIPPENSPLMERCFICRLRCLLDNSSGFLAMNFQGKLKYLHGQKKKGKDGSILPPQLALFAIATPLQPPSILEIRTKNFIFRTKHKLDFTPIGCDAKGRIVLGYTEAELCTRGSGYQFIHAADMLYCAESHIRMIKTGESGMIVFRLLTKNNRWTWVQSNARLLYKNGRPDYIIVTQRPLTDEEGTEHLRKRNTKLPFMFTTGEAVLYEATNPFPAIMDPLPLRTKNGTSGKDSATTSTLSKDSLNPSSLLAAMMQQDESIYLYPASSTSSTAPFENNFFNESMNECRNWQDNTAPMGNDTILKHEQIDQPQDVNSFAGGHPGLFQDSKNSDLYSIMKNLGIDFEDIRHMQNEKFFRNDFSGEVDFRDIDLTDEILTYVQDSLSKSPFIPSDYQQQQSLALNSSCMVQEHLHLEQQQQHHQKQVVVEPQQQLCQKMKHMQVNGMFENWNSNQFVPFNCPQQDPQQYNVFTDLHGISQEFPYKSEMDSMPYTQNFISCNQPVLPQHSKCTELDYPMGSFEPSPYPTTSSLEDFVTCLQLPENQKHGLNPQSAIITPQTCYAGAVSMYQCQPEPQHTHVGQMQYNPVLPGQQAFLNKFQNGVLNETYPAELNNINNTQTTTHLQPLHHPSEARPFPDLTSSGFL
HSF1 inh: HSF1 inhibition | NIH3T3-HGL HSE-luciferase, MG132-induced, luminescence 8 h; hits give low values | activity change, negative = inhibition, % at 7.5 µM (by protocol) | hit rate 0.77% among 300,000;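 active = more than half of replicate wells show activity change below -50%, luminescence cut by over half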;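 also: luciferase reports HSF-1 transcriptional activity via heat shock element; 0% = median of DMSO wells and -100% = zero luminescence signal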
HSP90 refold inh: inhibitors of HSP90 luciferase refolding in rabbit reticulocyte lysate | luciferase refolding luminescence, 3 h | inhibition, % at 5.6 µM | hit rate 0.91% among 290,000 | AID 1789;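 active = inhibition above the screen-wide mean plus 3 SD, computed separately per campaign, cut at about 16% in these data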;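 also: 0% = DMSO wells and 100% = 60 µM geldanamycin wells; inhibitors lower the luminescence because luciferase stays unfolded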
HSF1 activator: increases HSF-1 driven luciferase reporter signal; hit rate 1.7% among 300,000; activation, % at 9 µM; NIH3T3-HGL HSF-1 luciferase reporter, MG132, 8 h; 100% = twice DMSO control signal;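 active = mean replicate activation of at least 50% with a set share of replicates each reaching 50%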;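 also: 0% = median of the neutral control wells and 100% = twice that signal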
FXN GAA850 act: activators of GAA850 frataxin (FXN) promoter | HEK293 lucGAA850 FXN promoter luciferase reporter, 24 h; percent of 10 µM SAHA response | activation, % at 6 µM | hit rate 0.56% among 360,000 | AID 540364;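 active = activation above the average of all compounds screened plus 3 SD, cutoff fixed separately per campaign, cut at about 7.5% in these data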;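 also: 0% = DMSO wells and 100% = 10 µM SAHA wells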
DAX1 inh: inhibitors of human orphan nuclear receptor DAX1 (NR0B1); hit rate 0.99% among 340,000; HEK293 Gal4-DAX1 luciferase reporter, luminescence; AID 504766; P51843; inhibition, % at 6.75 µM;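 active = inhibition above the mean over all tested compounds plus 3 SD, cut at about 4.2% in these data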;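 also: 0% = DAX1-transfected cells with DMSO and 100% = empty-vector control cells with DMSO; inhibition shows as a rise in luminescence from relieved DAX1 repression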
Starred values were filed as active, the others as inactive; x = not tested or not shown. Compounds with a hit are over-represented: about 5.9% of the library has one in this group of screens.

SMILES | AHR act | HSF1 inh | HSP90 refold inh | HSF1 activator | FXN GAA850 act | DAX1 inh
COc1cccc(NC(=O)CN(C)C(=O)c2cc(S(=O)(=O)N3CCCCCC3)ccc2OC)c1 | -2 | x | x | x | -2 | -1
COc1ccc(CN(C#N)c2nc(SC)nc(N(C)C)n2)cc1 | 9 | x | 1 | x | 1 | -1
Cc1ccccc1Nc1nc2ccccc2s1 | 21 | 18 | -3 | 31 | 4 | 6.2*
COc1cccc(CN2CC(C(=O)N3CCOCC3)CCC2=O)c1 (stereo not given) | 3 | 0 | 2 | -7 | 2 | 0
O=C(N/N=C/c1cn(-c2ccccc2)nc1-c1ccc2c(c1)OCCO2)c1ccncc1 | 12 | 53 | 0 | 107* | 5 | 0
O=C(N/N=C/c1cccs1)c1cc(-c2cccc3ccccc23)n[nH]1 | 48* | 7 | 6 | 25 | 1 | 1
CC(C)c1ccc(CNc2ccc3c(c2)ncn3C)cc1 | 63* | 0 | -6 | -2 | 4 | 1
OCCN1CCN(c2cc(C(F)(F)F)nc3ccccc23)CC1 | -2 | -3 | 4 | 22 | 2 | 1
CCCCOC(=O)Nc1nnc(/C=C/c2ccc(OC)cc2)s1 | 10 | 1 | 1 | -3 | 3 | 1
Cc1nc(NC(=O)c2ccccc2)sc1-c1cc(C(=O)N2CCOCC2)nn1Cc1ccccc1 | x | x | x | x | 0 | -1
COc1ccc(/C=N/NC(=O)CN(C)S(=O)(=O)c2ccc(NC(C)=O)cc2)cc1 | 7 | -60* | -5 | -67 | -1 | -1
CCOc1ccc(OCCC(=O)NNC(=O)c2ccccc2Cl)cc1 | 3 | -9 | x | -22 | -2 | 0
O=C(NCc1csc(-c2cccs2)n1)c1ccccc1 | 4 | x | 0 | x | 5 | 2
CN(C)S(=O)(=O)c1cccc(NC(=O)CN2C(=O)NC3(CCc4ccccc4C3)C2=O)c1 (stereo not given) | 6 | 5 | -5 | 8 | 0 | 1
COc1ccc(CN2CCNC(=O)C2CC(=O)NCC(C)(C)N2CCOCC2)cc1C (stereo not given) | 61* | -3 | -2 | 6 | 0 | 1
COc1cccc(C(=O)Nc2nc3ccccc3s2)c1 | 33 | 27 | 3 | 47 | 3 | 3
CCOc1ccc(NC(=O)c2cc([N+](=O)[O-])ccc2N2CCOCC2)cc1 | 74* | -7 | x | -6 | -1 | 0
NS(=O)(=O)c1ccc(CNC(=O)/C=C/c2ccccc2[N+](=O)[O-])cc1 | 9 | 1 | 0 | -12 | 3 | 4.4*
COc1ccc(N(C)C(=O)c2sc(Cl)nc2C)cc1 | 0 | -2 | -1 | -9 | -1 | 0
COc1ccc(Cn2c(=O)[nH]c3cc(C(=O)NCc4ccc5c(c4)OCO5)ccc3c2=O)cc1 | 2 | 4 | 0 | 4 | 2 | -1
Cc1cc(C)c(NC(=O)CNC(=O)CSc2nnc(N)s2)c(C)c1 | 1 | -4 | x | -5 | -1 | -1
COc1ccccc1/C=N\Nc1cn[nH]c(=O)c1Cl | 48* | 12 | 0 | 5 | 3 | -1
COc1cccc(-n2nc(C#N)c(Cl)cc2=O)c1 | x | 155 | -2 | 225* | -11 | -2
COc1cc2c(cc1OC)CN(CC(=O)Nc1ccccc1SC)CC2 | -1 | -6 | -2 | 9 | 3 | -1
COC(=O)/C=C/c1ccccc1CN1[C@@H](CC(=O)OC)c2ccccc2S1(=O)=O | 0 | x | x | x | -1 | 0
SMILES | AHR act | HSF1 inh | HSP90 refold inh | HSF1 activator | FXN GAA850 act | DAX1 inh
Cc1ccc(OCC(=O)Nc2ccc3c(c2)OCCO3)cc1C | 0 | -63* | 8 | -59 | -8 | 2
CCN(CC)C(=O)C1CCN(S(=O)(=O)c2ccc3c(c2)CCCN3C(=O)C2CCC2)CC1 | 1 | -8 | -3 | 0 | -3 | -1
S=C(Nc1ccccc1)Nc1cccc(Cl)c1Cl | 8 | 13 | -3 | 15 | 0 | 6.1*
Cc1nc2ccc(C(=O)Nc3ccc4nc[nH]c4c3)cc2[nH]1 | 18 | -10 | 2 | -9 | -1 | -1
Cc1nc2c(C)cccn2c1/C(O)=C1\C(=O)C(=O)N(CCN(C)C)C1c1ccccc1 (stereo not given) | 0 | -6 | -3 | -19 | 2 | 5.8*
Cc1onc(-c2ccccc2)c1C(=O)Nc1ccc(NC(=O)c2c(-c3ccccc3)noc2C)cc1 | -3 | -3 | x | 4 | 0 | 5.1*
Brc1ccc(COc2cccc3cccnc23)cc1 | 3 | 40 | x | 65* | 4 | x
CCOC(=O)C1=C(C)C(c2ccccc2O)NC(=O)N1 (stereo not given) | -2 | -4 | 10 | -6 | -3 | 6.0*
COC(=O)[C@H]1C[C@H](OC(=O)NCc2ccccc2F)[C@@]2(O)CN(S(=O)(=O)c3ccc(C)cc3)CC2[C@H]1C(=O)OC (stereo not given in full) | x | x | x | x | -5 | 3
O=C(Nc1cccc(F)c1)C1CCCN(C(=O)c2ccc(Cl)cc2)C1 (stereo not given) | 51* | x | x | x | 1 | -1
N#C/C(=N/Nc1ccc(OC(F)(F)F)cc1)C(N)=S | 54* | 0 | -1 | -6 | -9 | -3
CCOC(=O)C(=O)Nc1cc(C(=O)OC)cc(C(=O)OC)c1 | -1 | -8 | 3 | 5 | 0 | 0
O=C(/C=C/c1ccc2c(c1)OCO2)Nc1cccnc1 | 56* | 2 | 8 | 30 | 7 | 4
CC(=O)Nc1ccc(Oc2ccccc2)cc1 | 0 | -7 | 2 | -5 | 3 | 1
CCn1c(SCC(=O)N2CCN(c3ccccc3)CC2)nc2c([nH]c3ccccc32)c1=O | 54* | 13 | 6 | 20 | 0 | 1
Cc1cccc(NC(=O)C(=O)NCCCN2CCOCC2)c1 | 8 | 4 | -6 | 18 | 4 | 1
COc1ccc(/C=C/c2c(-c3cccc(C)c3)oc3ccc(N4CCOCC4)cc23)cc1 | 62* | -1 | x | -9 | 0 | 2
COc1cc2cnc(-c3ccsc3)cc2cc1OC | 49* | x | x | x | 5 | 1
O=C(Nc1cccc(-c2csc(Nc3ccc(Cl)cc3)n2)c1)c1cc([N+](=O)[O-])cc(C(F)(F)F)c1 | 56* | 2 | x | -13 | 0 | 2
CCOC(=O)c1cnc(SC2CCc3ccccc3C2=O)nc1N (stereo not given) | 25 | -16 | 16* | -19 | 0 | 0
COc1cccc([C@@H]2Oc3ccc(OC)cc3C(=O)[C@H]2OC(=O)NCc2ccc3c(c2)OCO3)c1 | 54* | 10 | 1 | 18 | x | x
C/C(=N\NC(=O)c1ccn(C)n1)c1ccc(NC(=O)C2CCC2)cc1 | x | -7 | -5 | -12 | 3 | 1
COC(=O)N/N=C/c1cccc(OCCSc2ccc(Cl)cc2)c1 | 19 | 23 | 5 | 57* | 2 | 0
Cc1nn(-c2nc3ccccc3s2)c(N)c1-c1ccccc1 | 42 | 29 | -8 | 48 | 5 | 4
C/C(=N\Nc1ccc(F)cc1F)c1ccc(Br)s1 | 54* | 7 | -1 | 10 | -1 | 2
